The values below come from PubChem BioAssay.

A number with no mark means an inactive call. The rule behind the calls is not given here.

The target in this assay is Pantothenate synthetase (Mycobacterium tuberculosis (strain ATCC 25618 / H37Rv)) (UniProt P9WIL5). Description: Coupled enzyme confirmation of inhibitors against recombinant Mtb PanC (AID 375).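 Note: 0% = full reaction with vehicle and 100% = no enzyme background.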 The following applies: coupled enzyme assay; at 10 µM, hits give high values.
Pantothenate synthetase (Mycobacterium tuberculosis (strain ATCC 25618 / H37Rv)), sequence (P9WIL5 whole entry, looked up): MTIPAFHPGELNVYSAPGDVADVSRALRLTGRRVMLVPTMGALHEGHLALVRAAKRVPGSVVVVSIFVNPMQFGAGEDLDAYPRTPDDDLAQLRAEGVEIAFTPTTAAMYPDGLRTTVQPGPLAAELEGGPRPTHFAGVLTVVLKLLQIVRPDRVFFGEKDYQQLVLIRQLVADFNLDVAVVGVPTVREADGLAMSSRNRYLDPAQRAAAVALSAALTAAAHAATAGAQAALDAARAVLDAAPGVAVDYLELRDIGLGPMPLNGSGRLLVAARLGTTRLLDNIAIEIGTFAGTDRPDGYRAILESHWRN
Consider `CC1=C(C(=O)Nc2ccccc2)C(c2ccccn2)n2nc(CCCO)nc2N1` (stereo not given), for which the inhibition is 7%. As for `CCOC(=O)c1ccc(NC2OC(=O)c3ccccc32)cc1` (stereo not given), the inhibition was 4%.

Turning to `O=C(CCS(=O)(=O)c1cc(Br)cc2c1N(C(=O)C1CC1)CC2)NCC1CCCO1` (stereo not given), the inhibition was 0%.

For the compound `CCNc1ccc(S(=O)(=O)C(F)(F)F)cc1NC(=O)C12CCC(CC1)C2`, the inhibition is 0%. As to `COc1cccc2cc(C(=O)N3CCN(c4ccc(C)cc4C)CC3)c(=O)oc12`, the inhibition is 0%. With `O=C(COC(=O)c1cc(-c2ccco2)nc2ccccc12)NCc1ccc2c(c1)OCO2`, the inhibition was 0%. As to `N#Cc1nc(-c2ccco2)oc1NCc1ccco1`, the inhibition was 11%. Turning to `CCOc1ccc2nc(SCc3ccc(C(=O)OC)o3)[nH]c2c1`, the inhibition was 0%. For `CC12CN3CC(C)(CN(C1)C3c1ccc(Cl)cc1Cl)C2=O` (stereo not given), the inhibition is 0%.

Consider `Cc1ccc(N(CC2=NCCN2)c2cccc(O)c2)cc1`, for which the inhibition was 1%. As to `CN(C)CCCN1C(=O)c2oc3ccc(Cl)cc3c(=O)c2C1c1cccnc1` (stereo not given), the inhibition was 0%. With `COC(=O)c1ccccc1S(=O)(=O)NC(=O)c1ccccc1` the figure was 0%; with `O=C1OCc2cc(NC(=O)C3CCCO3)ccc21` (stereo not given), 5%.

In the case of `Cc1cc(C)n2nc3nc(N4CCCCC4)nc(-c4ccco4)c3c2n1`, the inhibition was 25%. Turning to `CCOc1ccccc1NC(=O)N1CCCC1C(=O)Nc1nnc(CC)s1` (stereo not given), the inhibition was 0%.

In the case of `COc1cccc(NS(=O)(=O)c2ccc3[nH]cc(C(=O)NC4CC4)c(=O)c3c2)c1`, the inhibition was 2%. Take `COc1ccc(NC(=O)C2CCCN(S(=O)(=O)c3cccc4cccnc34)C2)cc1OC` (stereo not given): the inhibition was 0%.

Consider `COc1nc2ccc(C)cc2cc1-c1noc(-c2cccnc2)n1`, for which the inhibition is 4%. The result for `COc1cc2c(OC)cccc2cc1C(=O)O` reads 0%. Turning to `O=C1CCCC2=C1C(c1ccc(Br)cc1)c1c([nH]c(=S)[nH]c1=O)N2` (stereo not given), the inhibition was 0%.

In the case of `O=C(c1ccc(Cl)cc1)N(Cc1cccs1)C1CCS(=O)(=O)C1` (stereo not given), the inhibition was 0%. With `O=C(CN1CCN(c2ccc(F)cc2)CC1)OCc1ccccc1` the figure was 3%.

With `COc1ccccc1S(=O)(=O)Cc1ccc(C(=O)N2CCN(c3ccccn3)CC2)o1`, the inhibition is 0%.

With `O=C(CS(=O)(=O)c1cn(Cc2ccc(Cl)cc2)c2ccccc12)N1CCOCC1`, the inhibition is 0%. With `CC1=C(C)C(=O)C(CCCCC#CCCCC#CCO)=C(C)C1=O` the figure was 6%; with `NC(=O)CSCc1ccc(Br)cc1`, 0%; with `CCCCOCCCNC(=O)c1ccccc1OCC`, 2%. As to `O=C1c2ccccc2C(=O)N1CCN1CCCCC1`, the inhibition was 7%. For `CCn1c(SCC(=O)Nc2ccc3c(c2)OCO3)nnc1-c1cnccn1`, the inhibition is 0%.

With `COc1ccc(Cn2nnnc2C(c2ccccn2)N2CCN(c3cc(Cl)ccc3C)CC2)cc1` (stereo not given), the inhibition is 0%. As for `O=C1CN=C(Nc2cccc(C(F)(F)F)c2)N1C1CCCC1`, the inhibition was 0%. For the compound `C=CCOc1nc2c(c(=O)n(C)c(=O)n2C)n1Cc1c(Cl)cccc1Cl`, the inhibition is 1%. With `CCOC(=O)N1CCN(Cc2nc3c(c(=O)[nH]c(=O)n3C)n2Cc2cc(C)ccc2C)CC1`, the inhibition was 0%.

Regarding `O=S1(=O)CCC(NS(=O)(=O)/C=C/c2ccccc2)C1` (stereo not given), the inhibition was 8%. As for `CCCS(=O)(=O)N1CCCC(C(=O)NC(C)c2ccc3c(c2)OCCO3)C1` (stereo not given), the inhibition was 3%. For the compound `CN(C)c1nc(OCCOC(=O)Nc2ccc(Cl)cc2Cl)nc(N(C)C)n1`, the inhibition was 0%. In the case of `CCOc1cc(-c2nc3ccccn3c2NCC2CCCO2)ccc1O` (stereo not given), the inhibition is 0%. With `CCNC(=O)CC1C(=O)N(c2ccccc2)C(=O)N1Cc1ccc(OC)cc1` (stereo not given), the inhibition was 0%. With `N#CC1=C(N)S[C@H](C(=O)C23CC4CC(CC(C4)C2)C3)[C@H]1c1ccncc1` the figure was 0%.

For the compound `Cc1nn(C(=O)c2ccoc2C)c(N)c1-c1ccccc1`, the inhibition was 2%.
